This is a sample that favours compounds with a hit; in the whole collection about 3.8% have one here.
ATXN viability: reduces viability in counter-screen for ATXN expression inhibitors; hit rate 0.49% among 400,000; Potency, µM (series often up to 56.7 µM), actives largely listed as cytotoxic; S2 cells (HEK-293 line with an ATXN2-luciferase reporter) viability, CellTiter-Fluor protease fluorescence, 24 h; also: nearly all actives have a fitted effect of over 40% in size
TGFb SMAD3 inh: blocks TGF-b signaling; HepG2 CAGA-GFP TGF-b/SMAD3 reporter, GFP fluorescence, 18 h; TGF-beta stimulated, 500 pg/mL final; Potency, µM (titrated, usually from 46.1 µM), inactives show at the highest dose activity, negative = inhibition, usual class: inhibitors; hit rate 1.2% among 410,000; AID 588855; also: % is scaled to controls: 0 for no effect and ±100 for the full control effect; nearly all actives have a fitted effect of over 65% in size
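Smad-responsive CAGA-GFP expression was quantified in HEPG2 cells exposed to compounds and 500 pg/mL final TGF-beta for 18 h at 37 degrees C; unstimulated wells defined full inhibition.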
HepG2 viability: counter-screen for TGF-b inhibitors: cytotoxicity in HepG2 cells. HepG2 CAGA-GFP viability, ATP luminescence, 18 h. hit rate 0.76% among 410,000. Potency, µM (top dose mostly 46.1 µM), without a hit: at the top dose activity change, negative = cytotoxicity, most hits filed as cytotoxic
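HepG2 CAGA-GFP cells (1000/well, DMEM with 1% FBS) received compound, then TGF-beta at 500 pg/mL final, and were incubated 18 hours at 37 degrees C. Viability was read by CellTiter-Glo luminescence. Media-only wells were set as complete cell-killing and DMSO as no toxicity.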
ATXN2 expr inh: ATXN2 expression inhibition; AID 1745845; HEK-293 ATXN2-luciferase reporter, luminescence, 24 h; Potency, µM (titrated, usually from 57 µM), without a hit: at the top dose activity change, negative = inhibition, actives largely listed as inhibitors; hit rate 0.72% among 360,000; also: % is scaled to controls: 0 for no effect and ±100 for the full control effect; nearly all actives have a fitted effect of over 55% in size
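ATXN2-luciferase reporter cells (luciferase flanked by upstream and downstream ATXN2 gene portions) were treated 24 h at 37 °C with compounds at up to 57 uM. SteadyGlo luminescence gave expression; GF-AFC fluorescence gave viability.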
HT1080-NT tox: kills 2HG-producing HT-1080-NT fibrosarcoma cells. hit rate 1.6% among 360,000. Potency, µM (series often up to 46.1 µM), for inactives: at the highest dose activity, negative = less viability, actives largely listed as cytotoxic. HT-1080-NT fibrosarcoma viability, CellTiter-Glo ATP luminescence, 48 h;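 also: NT is the 2HG producing partner of a matched IDH1 knockdown line; 0% = DMSO-treated cells and -100% = media-only wells without cells; nearly all actives have a fitted effect of over 55% in size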
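Luminescent CellTiter-Glo readout after 48 hours of compound exposure at 37 degrees C defined viability of HT-1080-NT cells. Activity was normalized to DMSO wells and cell-free media wells; concentration-response curves were fitted and assigned curve classes.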
HT1080 IDH1KD tx: toxicity to HT-1080 IDH1 knockdown cells (counter line); HT-1080 IDH1 knockdown viability, ATP luminescence, 48 h; Potency, µM (series often up to 46.1 µM), inactives show top-dose activity, negative = toxicity, usual class: cytotoxic; hit rate 2% among 360,000; AID 686971;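 also: 0% = DMSO wells and -100% = cell-free medium wells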
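Using the IDH1-knockdown HT-1080 line run in the same batch and compound series as the NT line, viability after 48 h at 37 °C was determined by CellTiter-Glo luminescence and expressed as % activity.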
Starred values were filed as active, the others as inactive; i = inactive; ? = inconclusive; / = no result given; ! = a repeat was not active; [ ] = dose if it differs, or a comment. Calls follow the shape of the dose curve; as a rule, active = well fitted curve in the direction sought with a large enough effect; inconclusive = small, poorly fitted or top-dose-only effect, or another doubt; inactive = no such curve, though single readings can be large; an effect the other way counts as inactive or inconclusive. Potency is read from the fitted curve at half-maximal effect.

SMILES	ATXN viability	TGFb SMAD3 inh	HepG2 viability	ATXN2 expr inh	HT1080-NT tox	HT1080 IDH1KD tx
C[C@H](C[C@H](O)[C@H]1OC1(C)C)C1=C2C[C@H](O)C3[C@@]4(C)CCC(=O)C(C)(C)C4CC[C@]3(C)[C@@]2(C)CC1 (stereo partly specified)	25µM*	?	16µM*	?	?	?
O=c1oc2ccccc2cc1-c1cn2cccnc2n1	/	4%	-25%	/	-3%	-8%
COc1cccc(C(=O)Oc2c(Sc3ccc(C)cc3)c(C)nn2C(C)(C)C)c1OC	/	13µM*	13µM*	?	/	/
Cc1cccc2cc(C#N)c(SCCN3CCCCC3)nc12	i	?	-21%	25µM*	?	?
COc1ccccc1NC1=C(N2CCCCC2)C(=O)c2ccccc2C1=O	?	?	16µM*	?	4.6µM*	?
Cc1ccc(C(=O)NCCc2cccs2)cc1	i	5%	-3%	14µM*	1%	11%
Cc1ccc(C(=O)Nc2nc3ccc(S(C)(=O)=O)cc3s2)o1	i	-14%	-81%	2%	21µM*	?
C=CCOc1ccccc1CNCCc1ccc(S(N)(=O)=O)cc1	i	18%	-7%	-9%	3%	-6%
Cc1ccc(CNC(=O)CN2C(=O)C3(SCC(=O)N3c3cc(C)cc(C)c3)c3ccccc32)cc1 (stereo unspecified)	/	-18%	-2%	/	/	/
Cc1c(Cl)cccc1NC(=O)CN1C(=O)COc2ccc(S(=O)(=O)N3CCCCCC3)cc21	/	3%	1%	/	/	/
CCCCn1c(N)c(N(CCC(C)C)C(=O)c2ccc(-c3ccc([N+](=O)[O-])cc3)o2)c(=O)[nH]c1=O	/	1%	6%	14µM*	0%	5%
Cc1ccc(C(=O)Nc2ccc(C(=O)OCc3cc(=O)n4c5c(sc4n3)CCCC5)cc2)cc1	/	?	-27%	/	/	/
COc1ccccc1CN(Cc1nc2ccccc2c(=O)[nH]1)C(=O)Nc1ccccc1C	i	-21%	-33%	9%	?	11µM*
CN1/C(=C\C(=O)c2cccnc2)C(C)(C)c2ccccc21	/	-16%	-9%	/	22%	21%
Cc1cc(/C=C2\SC(=S)NC2=O)c(C)n1-c1cccc(O)c1	?	-1%	-18%	74%	-10%	-15%
Cc1cccc(/N=C/c2c(O)ccc3oc4c(c23)CCCC4)n1	i	16µM*	1%	-28%	-11%	-8%
COc1cccc(Nc2nc(N)nc(-c3oc4ccccc4c3C)n2)c1	?	?	-32%	39%	10µM*	7.9µM*
CCCCCOc1ccc2oc(=O)c3c(c2c1)CCCN3C(=O)CN1CCCC(C(=O)OCC)C1 (stereo unspecified)	i	-21%	-27%	0%	?	23µM*
Cc1[nH]nc2nc(SCC(=O)NC3CCCCC3)n(-c3ccc(Br)cc3)c(=N)c12	20µM*	-24%	6%	13µM*	-4%	?
CCC1CCCCN1CCCNC(=O)c1ccc2c(c1)N(Cc1ccc(F)cc1)C(=O)c1ccccc1S2=O (stereo unspecified)	?	?	-59%	?	21µM*	23µM*
CCn1c(=N)n(CC(O)COc2ccccc2)c2ccccc21 (stereo unspecified)	i	32%	-16%	-19%	/	/
c1cc2c(cc1C1=NNC(=NC3CC3)SC1)OCCO2	?	?	-78%	/	16µM*	12µM*
CCCCN(C)C(=O)CSc1nc2ccccc2nc1Cc1ccc(C)cc1	?	?	-40%	?	/	/
CCc1ccc(NC(=O)CSc2nc3n[nH]c(C)c3c(=N)n2-c2ccc(C)cc2)cc1	/	0%	-50%	/	/	/
O=C(Nc1nc2c(F)cccc2s1)c1ccc(S(=O)(=O)N2CCCc3ccccc32)cc1	i	3%	-9%	0%	/	/
SMILES	ATXN viability	TGFb SMAD3 inh	HepG2 viability	ATXN2 expr inh	HT1080-NT tox	HT1080 IDH1KD tx
CCOc1ccc(NC(=O)COC(=O)c2ccccc2OCc2ccccc2Br)cc1	/	/	/	/	10%	11%
O=c1c2cc(F)ccc2sn1-c1ccccc1Cl	22µM*	?	-57%	?	?	?
COc1ccc(-n2cc(C(=O)N(CCN(C)C)Cc3ccccc3)c3ccccc3c2=O)cc1	/	?	-12%	/	/	/
C[C@@H](NC(=O)Cn1cnc2c(OCc3ccccc3)ncnc21)c1cccc2ccccc12	?	?	-22%	-29%	?	?
N#Cc1c(Nc2ccccc2Cl)s[nH]c1=O	i	0%	-143%	-11%	?	16µM*
COc1cc(NC(=O)c2ccc(Cl)cc2Cl)ccc1-c1cc2ccccc2oc1=O	i	13µM*	11µM*	-23%	?	?
Cc1ccc2nc(N3C(=O)CNC3=S)sc2c1	i	11µM*	-136%	?	?	16µM*
O=C(NC(=S)Nc1ccc(S(=O)(=O)Nc2nccs2)cc1)c1ccccc1	i	-9%	16µM*	-19%	2%	1%
CCc1nc2ccc(C(=O)NCc3ccc4c(c3)OCO4)cn2c1N(CCC(C)C)CCN(C)C	?	?	-36%	?	21µM*	?
Nc1ccc(O)c2c1C(=O)c1ccccc1C2=O	20µM*	-18%	-37%	-18%	?	-28%
CSc1cccc(NC(=O)C(c2ccccc2)N2Cc3ccccc3C2=O)c1 (stereo unspecified)	/	?	-14%	/	/	/
CCOc1ccc2nc(NC(=O)c3ccoc3C)sc2c1	i	-15%	1.8µM*	2%	2.3µM*	3.7µM*
Cc1cc(C(=O)NCc2ccccc2)c2c(C)nn(-c3cccc(F)c3)c2n1	i	-17%	-19%	-8%	/	/

Assay outcomes as filed in PubChem BioAssay.
